# Unmarked numbers belong to inactive results. Results filed as inconclusive are left out. Where a call stands in place of a potency, no number is given. Activity calls are given as the source filed them. Unless noted, calls follow the shape of the dose curve; as a rule, active = well fitted curve in the direction sought with a large enough effect in the repeat runs; inconclusive = weak or mixed curves; inactive = no such curve, though single readings can be large; an effect the other way counts as inactive or inconclusive.
# Legend:
# [1] = qHTS assay for small molecule agonists of the p53 signaling pathway (AID 651631; calls by dose curve; also: nearly all actives have a fitted effect of over 15% in size)
# Outline: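 Fluorescence intensity from cleaved LiveBLAzer B/G substrate (2 h, room temperature) served as the signal. Beforehand, HCT-116 reporter cells bearing p53 response elements were treated 16 h at 37 °C with DMSO-dissolved compounds.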
# [2] = qHTS assay for small molecule agonists of the p53 signaling pathway - cell viability (AID 651633; calls by dose curve;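 also: p53RE-bla HCT reporter cells with a stable beta-lactamase p53 reporter; series mostly up to about 83 µM; nearly all actives have a fitted effect of over 30% in size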)
# Outline: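 Viability counter-read: CellTiter-Glo luminescence (30 min, room temperature) in the same p53RE-bla plates. These plates had been exposed to compounds for 16 h at 37 C.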
# [3] = qHTS assay for small molecule disruptors of the mitochondrial membrane potential - cell viability (AID 720634; calls by dose curve;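 also: human HepG2 liver cancer cells; series mostly up to about 83 µM; nearly all actives have a fitted effect of over 20% in size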)
# Outline: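 Same-well counter-screen: following the MMP dye addition, CellTiter-Glo was added to 1 hr compound-treated HepG2 cells and luminescence read after 30 min at room temperature.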
# [4] = qHTS assay for small molecule disruptors of the mitochondrial membrane potential (AID 720635)
# Outline: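 Mitochondrial membrane potential tracked with Mito-MPS dye, red aggregates (ex 540/em 590 nm) against green monomers (ex 490/em 535 nm). Compound treatment 1 hr at 37C, dye 30 min in HepG2.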
# [5] = qHTS assay to test for compound auto fluorescence at 590 nm (red) in HepG2 cells (AID 720674)
# Outline: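 1 hr compound incubation on HepG2 cells, 37 C, 5% CO2; plate read ex 540 nm / em 590 nm; intensities reported as Rose Bengal sodium equivalents.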
# [6] = qHTS assay to test for compound auto fluorescence at 535 nm (green) in HepG2 cells (AID 720675)
# [7] = qHTS assay to test for compound auto fluorescence at 460 nm (blue) in HEK293 cells (AID 720678)
# Outline: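 HEK293 cells (2,000/well, medium with 10% dialyzed FBS) attached 4-5 hr, then exposed to compound overnight at 37C, 5% CO2. Blue fluorescence read at 405/460 nm, with triamterene as reference fluorophore.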
# [8] = qHTS assay to test for compound auto fluorescence at 590 nm (red) in HEK293 cells (AID 720679)
# Outline: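 HEK293 cells (2,000/well, 10% dialyzed FBS) attached 4-5 hr, then dosed with compound or DMSO and incubated overnight at 37C, 5% CO2. Red fluorescence read at 540/590 nm, Rose Bengal sodium as reference fluorophore.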
# [9] = qHTS assay to test for compound auto fluorescence at 535 nm (green) in HEK293 cells (AID 720680)
# [10] = qHTS assay to test for compound auto fluorescence at 460 nm (blue) in HEK293 cell free culture (AID 720681)
# Outline: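 Blue fluorescence (Ex 405/Em 460 nm, triamterene-equivalent) was read immediately after pin transfer of compound or DMSO into medium (DMEM, 10% FBS) without cells.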
# [11] = qHTS assay to test for compound auto fluorescence at 535 nm (green) in HEK293 cell free culture (AID 720682)
# Outline: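 Intrinsic compound fluorescence is measured in culture medium containing 10% FBS, with excitation at 485 nm and detection at 535 nm, referenced to fluorescein.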
# [12] = qHTS assay to test for compound auto fluorescence at 590 nm (red) in HEK293 cell free culture (AID 720683)
# Outline: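 Red-channel autofluorescence of compounds in culture medium (DMEM, 10% FBS), no cells, measured at 540/590 nm. Rose Bengal sodium is the reference fluorophore for equivalence.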
# [13] = qHTS assay to test for compound auto fluorescence at 590 nm (red) in HepG2 cell free culture (AID 720684)
# Outline: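 No cells present: MEM + 10% FBS only. Compound pinned in, red label read (540/590 nm). Activity = fluorescence equivalent to Rose Bengal sodium.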
# [14] = qHTS assay to test for compound auto fluorescence at 460 nm (blue) in HepG2 cell free culture (AID 720685)
# Outline: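 Cell-free plates of MEM plus 10% FBS received 23 nL compound or DMSO vehicle; blue-channel (405/460 nm) intensity scored against triamterene as reference fluorophore.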
# [15] = qHTS assay to test for compound auto fluorescence at 535 nm (green) in HepG2 cell free culture (AID 720686)
# [16] = molecular target: Glucocorticoid receptor (Homo sapiens) (UniProt P04150); assay: qHTS assay to identify small molecule antagonists of the glucocorticoid receptor (GR) signaling pathway (AID 720692; active = well fitted inhibition curve with a large enough effect in the signal ratio in the repeat runs, not every such curve was filed as active; the % refers to the signal ratio; also: potency is read from the fitted curve at half-maximal effect)
# Outline: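 GRE-bla HeLa line, dex-stimulated (5 nM final). Compound exposure 18 h, 37 C. Beta-lactamase FRET read after 2 h RT substrate.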
# [17] = qHTS assay for small molecules that induce genotoxicity in human embryonic kidney cells expressing luciferase-tagged ATAD5 (AID 651632); also: nearly all actives have a fitted effect of over 15% in size
# Outline: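 Test compounds were delivered by pin tool onto HEK293T reporter cells (2,000/well) expressing ATAD5 fused to luciferase. After 16 hr at 37C, 5% CO2, Amplite was added for 30 min at room temperature and luminescence was measured.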
# [18] = qHTS assay for small molecules that induce genotoxicity in human embryonic kidney cells expressing luciferase-tagged ATAD5 - cell viability (AID 651634; calls by dose curve; also: nearly all actives have a fitted effect of over 25% in size)
# Outline: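 Quantitative high-throughput format. HEK293T cells expressing ATAD5 fused to luciferase were plated at 2,000 cells/well and treated 15.5 hr with compound versus DMSO. Viability was determined by fluorescent live-cell protease substrate, 30 min at 37C.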
# [19] = qHTS assay to test for compound auto fluorescence at 460 nm (blue) in HepG2 cells (AID 720687)
# Outline: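 Blue-channel autofluorescence (Ex/Em 405/460 nm, triamterene-equivalent) was measured after 1 hr compound exposure at 37 C, 5% CO2. Cells were HepG2, plated overnight at 37 C in MEM plus 10% FBS.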
# [20] = molecular target: Glucocorticoid receptor (Homo sapiens) (UniProt P04150); assay: qHTS assay to identify small molecule agonists of the glucocorticoid receptor (GR) signaling pathway (AID 720691; active = well fitted activation curve with a large enough effect in the signal ratio in the repeat runs, not every such curve was filed as active; the % refers to the signal ratio)
# Outline: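 A HeLa cervical cancer line expressing GR and a glucocorticoid response element-driven beta-lactamase gene is treated with compounds for 18 h; LiveBLAzer B/G FRET substrate is then applied and fluorescence read.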
# Chain of Glucocorticoid receptor (Homo sapiens) (P04150 whole entry, looked up): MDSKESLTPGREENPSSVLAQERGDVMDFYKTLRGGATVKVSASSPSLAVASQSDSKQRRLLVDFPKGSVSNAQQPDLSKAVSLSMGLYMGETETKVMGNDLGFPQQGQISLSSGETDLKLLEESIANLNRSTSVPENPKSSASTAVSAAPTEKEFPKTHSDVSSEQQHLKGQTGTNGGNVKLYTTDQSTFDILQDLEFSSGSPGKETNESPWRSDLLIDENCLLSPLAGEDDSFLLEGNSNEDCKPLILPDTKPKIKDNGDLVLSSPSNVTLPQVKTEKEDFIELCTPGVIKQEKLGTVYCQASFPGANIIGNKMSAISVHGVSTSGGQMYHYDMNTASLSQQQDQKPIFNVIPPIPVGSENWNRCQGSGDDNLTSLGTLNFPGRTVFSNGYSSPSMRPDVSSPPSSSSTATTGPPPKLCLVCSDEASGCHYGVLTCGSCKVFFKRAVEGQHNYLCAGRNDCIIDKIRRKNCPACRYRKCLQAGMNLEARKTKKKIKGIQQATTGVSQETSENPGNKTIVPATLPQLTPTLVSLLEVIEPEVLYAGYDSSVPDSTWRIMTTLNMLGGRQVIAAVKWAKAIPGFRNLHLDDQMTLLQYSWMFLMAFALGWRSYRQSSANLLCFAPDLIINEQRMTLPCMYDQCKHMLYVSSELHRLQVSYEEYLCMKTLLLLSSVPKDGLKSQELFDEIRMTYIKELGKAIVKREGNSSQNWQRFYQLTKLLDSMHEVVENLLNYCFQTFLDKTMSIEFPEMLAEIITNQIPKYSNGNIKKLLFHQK
smiles,measurement,setting,value
CC(C)CCCCCCCOC(=O)c1ccccc1C(=O)OCCCCCCCC(C)C,Potency,[1],inactive
same,Potency,[2],inactive
same,Potency,[3],inactive
same,Potency,[4],inactive
same,outcome,[5],inactive
same,outcome,[6],inactive
same,outcome,[7],inactive
same,outcome,[8],inactive
same,outcome,[9],inactive
same,outcome,[10],inactive
same,outcome,[11],inactive
same,outcome,[12],inactive
same,outcome,[13],inactive
same,outcome,[14],inactive
same,outcome,[15],inactive
same,Potency,[16],inactive
C[C@]12CC[C@H]3[C@@H](CCC4=CC(=O)CC[C@@H]43)[C@@H]1CC[C@@H]2OC(=O)CCc1ccccc1,Potency,[1],inactive
same,Potency,[17],inactive
same,Potency,[18],inactive
same,Potency,[3],inactive
same,outcome,[5],inactive
same,outcome,[6],inactive
same,outcome,[7],inactive
same,outcome,[8],inactive
same,outcome,[9],inactive
same,outcome,[11],inactive
same,outcome,[12],inactive
same,outcome,[13],inactive
same,outcome,[14],inactive
same,outcome,[15],inactive
same,outcome,[19],inactive
same,Potency,[20],inactive
same,Potency,[16],6.74 µM (active)
CC(C)OC(=O)Cc1ccccc1,Potency,[1],inactive
same,Potency,[17],inactive
same,Potency,[18],inactive
same,Potency,[3],inactive
same,Potency,[4],inactive
same,outcome,[5],inactive
same,outcome,[6],inactive
same,outcome,[7],inactive
same,outcome,[8],inactive
same,outcome,[11],inactive
same,outcome,[12],inactive
same,outcome,[13],inactive
same,outcome,[14],inactive
same,outcome,[15],inactive
same,Potency,[20],inactive
same,Potency,[16],inactive
CC(C)(C#N)C(C)(C)C#N,Potency,[1],inactive
same,Potency,[17],inactive
same,Potency,[18],inactive
same,Potency,[3],inactive
same,Potency,[4],inactive
same,outcome,[5],inactive
same,outcome,[6],inactive
same,outcome,[7],inactive
same,outcome,[8],inactive
same,outcome,[9],inactive
same,outcome,[10],inactive
same,outcome,[11],inactive
same,outcome,[12],inactive
same,outcome,[13],inactive
same,outcome,[14],inactive
same,outcome,[15],inactive
same,outcome,[19],inactive
CCCCCCCCCCCCN=C(N)N,activation,[17],-6.24% [at 3.63 µM]
same,"activity change, negative = cytotoxicity",[2],-15.7% [at 3.63 µM]
same,"activity, negative = cytotoxicity",[18],-6.8% [at 3.63 µM]
same,"fluorescence, relative to Rose Bengal",[5],0.188% [at 3.72 µM]
same,"fluorescence, % of fluorescein control",[6],-0.0052% [at 3.72 µM]
same,"fluorescence, % of fluorescent control",[8],0.144% [at 3.72 µM]
same,"fluorescence, % of fluorescein",[9],0.14% [at 3.72 µM]
same,activity change,[11],0.0011% [at 3.72 µM]
same,"fluorescence, % of fluorescent control",[12],0.145% [at 3.72 µM]
same,"fluorescence, % of Rose Bengal",[13],0.0947% [at 3.72 µM]
same,"fluorescence, % of fluorescent control",[14],-0.0023% [at 3.72 µM]
same,"fluorescence, % of fluorescein control",[15],-0.0679% [at 3.72 µM]
same,"fluorescence, % of fluorescent control",[19],0.0214% [at 3.72 µM]
same,activation,[20],-0.603% [at 3.1 µM]
CCOP(=S)(OCC)Oc1ccc(S(C)=O)cc1 (stereo not given),Potency,[17],inactive
same,Potency,[2],inactive
same,Potency,[3],inactive
same,outcome,[5],inactive
same,outcome,[6],inactive
same,outcome,[7],inactive
same,outcome,[8],inactive
same,outcome,[9],inactive
same,outcome,[10],inactive
same,outcome,[11],inactive
same,outcome,[12],inactive
same,outcome,[13],inactive
same,outcome,[14],inactive
same,outcome,[15],inactive
C=CCSSCC=C,Potency,[17],inactive
same,Potency,[2],inactive
same,Potency,[18],inactive
same,Potency,[3],inactive
same,Potency,[4],inactive
same,outcome,[5],inactive
same,outcome,[6],inactive
same,outcome,[7],inactive
same,outcome,[8],inactive
same,outcome,[9],inactive
same,outcome,[10],inactive
same,outcome,[11],inactive
same,outcome,[12],inactive
same,outcome,[13],inactive
same,outcome,[14],inactive
same,outcome,[15],inactive
CC(C)[C@@H](C(=O)O[C@@H](C#N)c1cccc(Oc2ccccc2)c1)c1ccc(Cl)cc1,Potency,[17],inactive
same,Potency,[2],inactive
same,Potency,[18],inactive
same,outcome,[5],inactive
same,outcome,[6],inactive
same,outcome,[8],inactive
same,outcome,[10],inactive
same,outcome,[11],inactive
same,outcome,[12],inactive
same,outcome,[13],inactive
same,outcome,[14],inactive
same,outcome,[15],inactive
same,outcome,[19],inactive
COc1ccc(C(=O)c2c(C)n(CCN3CCOCC3)c3ccccc23)cc1,Potency,[17],inactive
same,Potency,[2],inactive
same,Potency,[18],inactive
same,Potency,[3],inactive
same,outcome,[5],inactive
same,outcome,[6],inactive
same,outcome,[7],inactive
same,outcome,[8],inactive
same,outcome,[9],inactive
same,outcome,[10],inactive
same,outcome,[11],inactive
same,outcome,[12],inactive
same,outcome,[13],inactive
same,outcome,[14],inactive
same,outcome,[15],inactive
same,outcome,[19],inactive
NCCc1cc(O)c(O)cc1O,Potency,[17],inactive
same,Potency,[2],inactive
same,Potency,[18],inactive
same,Potency,[3],inactive
same,outcome,[5],inactive
same,outcome,[6],inactive
same,outcome,[8],inactive
same,outcome,[9],inactive
same,outcome,[10],inactive
same,outcome,[11],inactive
same,outcome,[12],inactive
same,outcome,[13],inactive
same,outcome,[14],inactive
same,outcome,[15],inactive
same,outcome,[19],inactive
same,Potency,[20],inactive
same,Potency,[16],inactive
C[C@H]1[C@@H]2Cc3ccc(O)cc3[C@@]1(C)CCN2C,Potency,[17],inactive
same,Potency,[2],inactive
same,Potency,[18],inactive
same,Potency,[3],inactive
same,outcome,[5],inactive
same,outcome,[6],inactive
same,outcome,[7],inactive
same,outcome,[8],inactive
same,outcome,[9],inactive
same,outcome,[10],inactive
same,outcome,[11],inactive
same,outcome,[12],inactive
same,outcome,[13],inactive
same,outcome,[14],inactive
same,outcome,[15],inactive
same,outcome,[19],inactive
same,Potency,[16],inactive
CCCCCBr,Potency,[17],inactive
same,Potency,[2],inactive
same,Potency,[18],inactive
same,Potency,[3],inactive
same,outcome,[5],inactive
same,outcome,[6],inactive
same,outcome,[7],inactive
same,outcome,[8],inactive
same,outcome,[9],inactive
same,outcome,[10],inactive
same,outcome,[11],inactive
same,outcome,[12],inactive
same,outcome,[13],inactive
same,outcome,[14],inactive
same,outcome,[15],inactive
same,Potency,[20],inactive
same,Potency,[16],inactive
